From PubChem BioAssay (Tox21)
Values joined by “and” are separate entries in the source; they are usually repeats but may differ in a detail not shown here. Equal entries are not always repeated. Records with an inconclusive call do not appear. Active and inactive are the calls of the source. Unless noted, calls come from the whole dose curve.

Assays:
[1] = Nuclear factor erythroid 2-related factor 2/antioxidant responsive element (Nrf2/ARE) small molecule agonists: luciferase reporter gene qHTS assay in human keratinocytes (AID 1919969); note: nearly all actives have a fitted effect of over 35% in size; note: potency is the fitted concentration of half-maximal effect
[2] = biological target: Gonadotropin-releasing hormone receptor (Homo sapiens) (UniProt P30968); test: Human gonadotropin-releasing hormone receptor (GnRHR) small molecule agonists, calcium flux assay in GnRHR-HEK293 cells (AID 1920063); note: nearly all actives have a fitted effect of over 35% in size; note: potency is the fitted concentration of half-maximal effect
In short: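 Intracellular calcium rise is the read-out: engineered human GnRHR HEK293 cells, dye-loaded, are exposed to DMSO-dissolved compounds and fluorescence at Ex/Em 480/540 is tracked for 3 min.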

[3] = biological target: KiSS-1 receptor (Homo sapiens) (UniProt Q969F8); test: Human kisspeptin (KISS1R) small molecule agonists, calcium flux assay in KISS1R-HEK293 cells (AID 1920064; active = well fitted activation curve with a large enough effect in the repeat runs)
In short: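 Concentration-response testing used 15 concentrations in triplicate on human KISS1R-expressing HEK293 cells. Calcium-dependent fluorescence (Ex/Em 480/540) was followed kinetically for 3 min after compound transfer.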

[4] = G protein-coupled receptor (GPCR) small molecule agonists, calcium flux assay: HEK293 wild type cell line counter screen (AID 1920065); note: potency is the fitted concentration of half-maximal effect
In short: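 Fluorescence intensity signals activation. After overnight (18 h) culture and a 1 h calcium dye load at 37 C, compounds are added by pin tool and the plate read at 480/540 nm for 3 min in 1 s steps.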

[5] = p53 small molecule agonists, cell-based qHTS assay with human liver microsomes: qHTS cell viability counter screen (AID 1963579); note: nearly all actives have a fitted effect of over 45% in size; note: potency is the fitted concentration of half-maximal effect
In short: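 Seed p53RE-bla cells at 4,000 per well; incubate 5 h at 37 C; add compound, human liver microsomes and NADPH; incubate 16 h at 37 C; add CellTiter-Glo; after 30 min at room temperature, read luminescence.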

[6] = p53 small molecule agonists, cell-based qHTS assay with rat liver microsomes: qHTS cell viability counter screen (AID 1963580); note: nearly all actives have a fitted effect of over 45% in size; note: potency is the fitted concentration of half-maximal effect
In short: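 Cytotoxicity counter screen: intracellular ATP measured by CellTiter-Glo luminescence in the same wells as the beta-lactamase reporter read, on HCT-116 p53RE-bla cells exposed 16 h at 37 C to compounds with rat liver microsomes and NADPH, each 0.5 mg/mL final.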

[7] = biological target: 5-hydroxytryptamine receptor 2A (Homo sapiens) (UniProt P28223); test: 5-hydroxytryptamine receptor 2A (HTR2A) small molecule antagonists, cell-based qHTS assay (AID 1963586); note: nearly all actives have a fitted effect of over 45% in size; note: potency is the fitted concentration of half-maximal effect
In short: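 CHO cells stably expressing human HTR2A were plated for 18 h at 37 C, then loaded with calcium dye for 1 h. Compounds were preincubated 5 min at room temperature before DOI (4 nM solution) was added. Kinetic fluorescence was read for 3 min.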

[8] = biological target: 5-hydroxytryptamine receptor 2A (Homo sapiens) (UniProt P28223); test: 5-hydroxytryptamine receptor 2A (HTR2A) small molecule agonists, cell-based qHTS assay (AID 1963587); note: nearly all actives have a fitted effect of over 30% in size; note: potency is the fitted concentration of half-maximal effect
In short: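 CHO cells stably expressing human HTR2A, plated 18 h, loaded with calcium dye 1 h at 37 C. Agonist mode: compounds added and intracellular calcium fluorescence recorded kinetically for 2 min at 1 sec intervals.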

[9] = biological target: Muscarinic acetylcholine receptor M1 (Homo sapiens) (UniProt P11229); test: Cholinergic receptor muscarinic 1 (CHRM1) small molecule antagonists, cell-based qHTS assay (AID 1963588); note: nearly all actives have a fitted effect of over 40% in size; note: potency is the fitted concentration of half-maximal effect
In short: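 Compounds were tested at 15 concentrations in three independent runs. Dye-loaded CHRM1-CHO cells were exposed 5 min at room temperature before stimulation by acetylcholine added at 50nM. Intracellular calcium was read kinetically on FDSS for 3 min.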

[10] = biological target: Beta-2 adrenergic receptor (Homo sapiens) (UniProt P07550); test: Adrenergic beta2 receptor (ADRB2) small molecule antagonists, cell-based qHTS assay (AID 1963592); note: nearly all actives have a fitted effect of over 50% in size; note: potency is the fitted concentration of half-maximal effect
In short: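 Assay format: CHO-ADRB2 cells, 18-20hr seeding at 37C/5% CO2, then compound plus 1nM isoproterenol agonist mix for 0.5hr RT. Homogeneous time-resolved fluorescence cAMP detection after 1hr, expressed as 665/615 nm ratio.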

[11] = biological target: D(2) dopamine receptor (Homo sapiens) (UniProt P14416); test: Dopamine D2 receptor (DRD2) small molecule agonists, cell-based qHTS assay (AID 1963594); note: nearly all actives have a fitted effect of over 35% in size
In short: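 HEK293 cells stably expressing human DRD2, pre-treated with PDE inhibitor Ro20-1724 (0.1 mM final) and compound 10 min at room temperature, then stimulated with NKH477 (200nM […]) for 30 min. cAMP read by HTRF (665/620 nm).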

[12] = biological target: D(2) dopamine receptor (Homo sapiens) (UniProt P14416); test: Dopamine D2 receptor (DRD2) small molecule antagonists, cell-based qHTS assay (AID 1963595; active = well fitted inhibition curve with a large enough effect in the signal ratio in the repeat runs, with a control signal flat; the % refers to the signal ratio; note: potency is the fitted concentration of half-maximal effect)
In short: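 Human DRD2 antagonist qHTS measuring cAMP by HTRF. The cells are exposed to compound for 10 min, then to NKH477 (200 nM) and quinpirole (12 nM) for 30 min at RT, with Ro20-1724 (0.1 mM) present throughout.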

[13] = p53 small molecule agonists, cell-based qHTS assay with human liver microsomes (AID 1963577)
In short: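 Cells carrying a p53-responsive bla reporter were rested 5 h (37 C, 5% CO2) before compound transfer. Human liver microsomes plus NADPH, 0.5 mg/mL final apiece, supplied metabolism during the 16 h 37 C exposure.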

[14] = p53 small molecule agonists, cell-based qHTS assay with rat liver microsomes (AID 1963578)
In short: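 Fluorescence from a beta-lactamase reporter under a p53 response element was measured after cells had been incubated 16 h at 37 C with test compound and rat liver microsomes plus NADPH (0.5 mg/mL final each).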

[15] = p53 small molecule agonists, cell-based qHTS assay: qHTS cell viability counter screen (AID 1963581); note: nearly all actives have a fitted effect of over 45% in size; note: potency is the fitted concentration of half-maximal effect
In short: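 Luminescence from CellTiter-Glo, reflecting ATP content, serves as the cytotoxicity measure; it is taken after the 2 h reporter substrate step in HCT-116 p53RE-bla cells dosed for 16 h at 37 C.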

[16] = p53 small molecule agonists, cell-based qHTS assay (AID 1963582; active = well fitted activation curve with a large enough effect in the signal ratio in the repeat runs, not every such curve was filed as active; the % refers to the signal ratio; note: potency is the fitted concentration of half-maximal effect)
In short: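 After plating, p53RE-bla cells sat 5 h in the incubator; compounds or DMSO vehicle were pinned in; a 16 h incubation at 37 C followed; FRET substrate was added and, 2 h later at RT, fluorescence was measured.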

[17] = biological target: Muscarinic acetylcholine receptor M1 (Homo sapiens) (UniProt P11229); test: Cholinergic receptor muscarinic 1 (CHRM1) small molecule agonists, cell-based qHTS assay (AID 1963589); note: nearly all actives have a fitted effect of over 35% in size; note: potency is the fitted concentration of half-maximal effect
In short: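 Fluorescent calcium dye reports M1 activation in stably transfected CHO cells. Compounds, 15 concentrations, added after 1 h dye loading at 37 C; kinetic reading at 1 sec intervals.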

[18] = cAMP Responsive Elements (CRE) small molecule agonists, cell-based qHTS assay (AID 1963590)
In short: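 Compound exposure lasted 3 h at 37 C/5% CO2 in CRE-bla HEK 293T cells grown in assay medium with 10% dialyzed FBS and 25 mM HEPES. Reporter signal came from LiveBLAzer B/G FRET substrate, 2 h, room temperature.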

[19] = cAMP Responsive Elements (CRE) small molecule antagonists, cell-based qHTS assay (AID 1963591; active = well fitted inhibition curve with a large enough effect in the signal ratio in the repeat runs, not every such curve was filed as active; the % refers to the signal ratio)
In short: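 Stimulation used NKH477 at a final 0.25 uM for 3 h in compound-treated CRE-bla HEK293T cells, seeded 18 h beforehand. Reporter activity was measured with LiveBLAzer B/G FRET substrate after 2 h at room temperature.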

[20] = biological target: Beta-2 adrenergic receptor (Homo sapiens) (UniProt P07550); test: Adrenergic beta2 receptor (ADRB2) small molecule agonists, cell-based qHTS assay (AID 1963593);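 note: CHO cells stably overexpressing human ADRB2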
In short: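 CHO cells stably over-expressing ADRB2 were plated overnight at 37C, then dosed with compounds plus a stimulation mix containing 100uM IBMX and 25uM Ro-20-1724 for 0.5hr at room temperature. cAMP was measured by HTRF competition, 1hr.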

Measured: Potency

Sequence of Gonadotropin-releasing hormone receptor (Homo sapiens) (P30968 whole entry, looked up): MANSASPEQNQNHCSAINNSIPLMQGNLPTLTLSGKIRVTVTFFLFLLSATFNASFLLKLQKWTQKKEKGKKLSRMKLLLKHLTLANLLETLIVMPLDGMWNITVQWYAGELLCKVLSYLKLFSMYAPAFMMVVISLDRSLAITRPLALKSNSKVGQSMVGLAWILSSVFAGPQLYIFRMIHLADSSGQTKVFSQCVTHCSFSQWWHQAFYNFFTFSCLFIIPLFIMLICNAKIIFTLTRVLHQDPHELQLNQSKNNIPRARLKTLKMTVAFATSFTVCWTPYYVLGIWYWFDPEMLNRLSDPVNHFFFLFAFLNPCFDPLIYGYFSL
Sequence of 5-hydroxytryptamine receptor 2A (Homo sapiens) (P28223 whole entry, looked up): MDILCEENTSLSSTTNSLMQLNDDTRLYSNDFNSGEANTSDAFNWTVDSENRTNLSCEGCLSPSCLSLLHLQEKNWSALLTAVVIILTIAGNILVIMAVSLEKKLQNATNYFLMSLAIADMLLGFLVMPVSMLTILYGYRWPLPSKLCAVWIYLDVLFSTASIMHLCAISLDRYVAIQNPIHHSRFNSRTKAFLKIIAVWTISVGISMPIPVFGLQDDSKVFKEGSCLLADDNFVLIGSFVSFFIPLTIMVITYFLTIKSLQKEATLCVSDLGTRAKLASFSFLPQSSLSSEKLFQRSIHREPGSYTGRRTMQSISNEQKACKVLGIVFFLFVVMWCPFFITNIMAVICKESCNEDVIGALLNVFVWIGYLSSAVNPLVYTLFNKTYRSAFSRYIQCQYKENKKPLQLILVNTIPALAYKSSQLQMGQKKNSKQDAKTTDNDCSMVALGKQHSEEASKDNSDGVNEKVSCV
Sequence of KiSS-1 receptor (Homo sapiens) (Q969F8 whole entry, looked up): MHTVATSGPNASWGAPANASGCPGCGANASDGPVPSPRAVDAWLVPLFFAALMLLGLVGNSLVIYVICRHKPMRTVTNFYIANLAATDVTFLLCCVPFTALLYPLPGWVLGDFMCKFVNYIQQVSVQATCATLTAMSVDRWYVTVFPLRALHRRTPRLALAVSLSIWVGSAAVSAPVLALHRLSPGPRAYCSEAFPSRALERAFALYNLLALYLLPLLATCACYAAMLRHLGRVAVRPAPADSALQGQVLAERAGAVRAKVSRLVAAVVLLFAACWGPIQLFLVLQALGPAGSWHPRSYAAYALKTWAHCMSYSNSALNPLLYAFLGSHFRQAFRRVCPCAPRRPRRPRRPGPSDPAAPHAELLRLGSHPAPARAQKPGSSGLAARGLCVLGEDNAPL
Sequence of Beta-2 adrenergic receptor (Homo sapiens) (P07550 whole entry, looked up): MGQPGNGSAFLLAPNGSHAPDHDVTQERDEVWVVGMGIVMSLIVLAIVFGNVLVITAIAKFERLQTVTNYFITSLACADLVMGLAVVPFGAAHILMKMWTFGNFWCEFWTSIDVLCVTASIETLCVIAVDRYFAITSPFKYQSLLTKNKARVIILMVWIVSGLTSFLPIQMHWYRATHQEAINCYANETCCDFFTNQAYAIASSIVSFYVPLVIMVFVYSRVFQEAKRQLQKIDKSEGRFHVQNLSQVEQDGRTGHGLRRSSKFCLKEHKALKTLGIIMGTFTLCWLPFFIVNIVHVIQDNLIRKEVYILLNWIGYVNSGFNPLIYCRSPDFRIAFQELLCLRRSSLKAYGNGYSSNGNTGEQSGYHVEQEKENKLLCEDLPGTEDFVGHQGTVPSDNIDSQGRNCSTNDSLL
Sequence of Muscarinic acetylcholine receptor M1 (Homo sapiens) (P11229 whole entry, looked up): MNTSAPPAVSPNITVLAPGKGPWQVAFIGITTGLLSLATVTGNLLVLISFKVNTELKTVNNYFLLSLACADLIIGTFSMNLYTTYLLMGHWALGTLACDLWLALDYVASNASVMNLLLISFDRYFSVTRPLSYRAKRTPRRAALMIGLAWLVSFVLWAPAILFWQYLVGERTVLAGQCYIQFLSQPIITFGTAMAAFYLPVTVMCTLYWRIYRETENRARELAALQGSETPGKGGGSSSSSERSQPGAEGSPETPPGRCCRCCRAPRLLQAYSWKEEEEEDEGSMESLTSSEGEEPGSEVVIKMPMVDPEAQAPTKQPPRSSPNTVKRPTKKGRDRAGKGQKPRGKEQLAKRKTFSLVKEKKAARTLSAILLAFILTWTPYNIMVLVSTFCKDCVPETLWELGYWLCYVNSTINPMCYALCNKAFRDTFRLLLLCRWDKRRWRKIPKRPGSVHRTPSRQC
Sequence of D(2) dopamine receptor (Homo sapiens) (P14416 whole entry, looked up): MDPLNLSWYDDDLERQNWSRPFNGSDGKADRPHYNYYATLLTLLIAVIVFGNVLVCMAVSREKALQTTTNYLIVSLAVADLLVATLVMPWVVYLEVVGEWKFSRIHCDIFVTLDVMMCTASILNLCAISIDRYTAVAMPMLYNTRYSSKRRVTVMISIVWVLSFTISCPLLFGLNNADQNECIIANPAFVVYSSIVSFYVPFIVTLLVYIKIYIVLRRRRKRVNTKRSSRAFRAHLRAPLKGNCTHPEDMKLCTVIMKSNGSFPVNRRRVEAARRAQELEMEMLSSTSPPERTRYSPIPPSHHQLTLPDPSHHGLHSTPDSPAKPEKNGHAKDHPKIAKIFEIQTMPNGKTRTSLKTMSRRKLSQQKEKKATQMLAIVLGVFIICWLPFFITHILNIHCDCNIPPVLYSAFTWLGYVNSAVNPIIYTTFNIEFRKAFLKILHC

O=c1cc(-c2ccccc2)oc2cc(O)cc(O)c12
active: [1] 24.3 µM
not listed: [13] | [14] | [15] | [16] | [17] | [18] | [19] | [20]
inactive: all other assays above

O=[N+]([O-])c1ccc(NCCO)c(OCCO)c1
not listed: [4] | [8] | [20]
inactive: all other assays above

O=C(Nc1ncc([N+](=O)[O-])s1)c1cccs1
active: [1] 1.06 µM
not listed: [4] | [6] | [7] | [9] | [10] | [18] | [20]
inactive: all other assays above

C[C@@H](CN(C)C)CN1c2ccccc2Sc2ccccc21
active: [7] 0.0041 µM | [10] 29.8 µM | [12] 1.68 µM
not listed: [2] | [9] | [11] | [16] | [19] | [20]
inactive: all other assays above

BrCc1cccc(Oc2ccccc2)c1
not listed: [3] | [9] | [13] | [14] | [16] | [20]
inactive: all other assays above

COc1ccc(OC(F)(F)F)cc1CN[C@H]1CCCN[C@H]1c1ccccc1
not listed: [2] | [8] | [11] | [12] | [18] | [19]
inactive: all other assays above

O=C(CCCCCCC(=O)Nc1ccccc1)NO
active: [1] 8.41 µM
not listed: [3] | [12] | [19]
inactive: all other assays above

CC1C2CC(CC2C2CCCC(O)C2)C1(C)C (configuration not stated)
not listed: [3] | [6] | [14] | [18] | [19]
inactive: all other assays above

CN1CCC(Nc2ncc3ncnc(Nc4ccc(F)c(Cl)c4)c3n2)CC1
inactive: [1] | [2] | [3] | [6] | [7] | [8] | [17] | [10] | [11] | [12]

CC(Cc1ccc(O)c(O)c1)C(C)Cc1ccc(O)c(O)c1 (configuration not stated)
inactive: [2] | [4] | [13] | [14] | [5] | [17] | [11] | [12]
active: [1] 68.6 µM

CCCCCCCCCCCCCCCCCC[N+](C)(C)Cc1ccccc1
active: [5] 46.2 µM | [6] 46.2 µM | [15] 20.6 µM | [9] 0.19 µM | [10] 61.7 µM
inactive: [1] | [2] | [4] | [13] | [7] | [17] | [11]

CCCCCCOc1ccc(O)cc1
active: [1] 21.7 µM | [12] 48.6 µM
inactive: [2] | [3] | [5] | [7] | [8] | [9] | [17] | [11]

CCCCN(CCCC)c1ccc(C(=O)c2ccccc2C(=O)O)c(O)c1
active: [5] 16.4 µM | [6] 41.2 µM | [15] 20.6 µM | [8] 55.5 µM | [17] 49.4 µM
not listed: [3] | [7] | [16] | [18] | [19] | [20]
inactive: all other assays above

CC(C)c1ccc2c(c1)CC[C@H]1[C@](C)(CN)CCC[C@]21C
active: [2] 11 µM | [5] 40.8 µM | [7] 29.8 µM | [8] 49 µM | [12] 68.6 µM
inactive: [1] | [13] | [16] | [9] | [10]

Nc1ccc2cc3ccc(N)cc3nc2c1
inactive: [13] | [5] | [15] | [7] | [9] | [11] | [12]
active: [1] 1.54 µM and 6.68 µM | [2] 38.9 µM and 16.9 µM | [4] 38.9 µM and 16.9 µM | [16] 1.82 µM | [8] 19.5 µM and 19 µM | [17] 43.6 µM and 23.9 µM

CCCCCCCCCCCCCCOS(=O)(=O)O
active: [8] 43.6 µM
not listed: [3] | [5] | [7] | [15]
inactive: all other assays above

COc1ccc(-c2ccc3cc(C(=O)O)ccc3c2)cc1C12CC3CC(CC(C3)C1)C2
not listed: [3] | [6] | [20]
inactive: all other assays above
